Measurements: ChEMBL document CHEMBL3988442, “University of Dundee, Small-Polar-MMV Screening Library” (2021)
For some assays here: Results with a measured potency or affinity are listed apart.

Columns and labels:
Set-up in all cases: scale not given: direction of the effect not stated beside the values
[1] = molecular target: Protein translocase subunit SecA (Escherichia coli (strain K12)) (UniProt P10408); test: Assay to Identify E. coli SecA ATPase Inhibitors; format: functional; settings: 30 µM
Protein translocase subunit SecA (Escherichia coli (strain K12)), sequence (P10408 whole entry): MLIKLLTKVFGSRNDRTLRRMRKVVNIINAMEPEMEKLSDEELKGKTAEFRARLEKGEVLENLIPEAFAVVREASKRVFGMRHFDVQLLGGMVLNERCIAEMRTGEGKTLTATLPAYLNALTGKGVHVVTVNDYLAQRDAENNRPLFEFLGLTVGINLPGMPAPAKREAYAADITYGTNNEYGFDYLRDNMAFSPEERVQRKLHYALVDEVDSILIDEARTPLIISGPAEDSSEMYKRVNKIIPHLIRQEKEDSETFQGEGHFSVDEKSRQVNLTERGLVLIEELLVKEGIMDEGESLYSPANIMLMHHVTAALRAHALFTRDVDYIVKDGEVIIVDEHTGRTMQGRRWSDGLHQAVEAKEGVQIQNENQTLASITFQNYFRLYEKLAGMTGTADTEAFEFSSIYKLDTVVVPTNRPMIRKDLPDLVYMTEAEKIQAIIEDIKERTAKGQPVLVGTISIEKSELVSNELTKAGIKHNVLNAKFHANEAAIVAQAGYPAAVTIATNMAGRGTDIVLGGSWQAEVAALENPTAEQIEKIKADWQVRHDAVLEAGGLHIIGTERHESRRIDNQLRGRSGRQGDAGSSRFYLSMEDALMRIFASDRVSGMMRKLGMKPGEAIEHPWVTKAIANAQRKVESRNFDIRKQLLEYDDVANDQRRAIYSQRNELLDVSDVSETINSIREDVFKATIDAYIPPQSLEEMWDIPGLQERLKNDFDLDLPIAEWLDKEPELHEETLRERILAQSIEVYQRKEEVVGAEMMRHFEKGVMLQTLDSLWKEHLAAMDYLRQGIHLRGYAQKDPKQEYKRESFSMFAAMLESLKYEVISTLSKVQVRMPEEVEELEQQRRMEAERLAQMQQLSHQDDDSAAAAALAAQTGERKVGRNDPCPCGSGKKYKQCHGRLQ

[2] = molecular target: T1, Ubiquitin-activating enzyme e1, putative (Leishmania donovani (strain BPK282A1)) (UniProt E9BSI1); test: Leishmania donovani Ubiquitin Activating Enzyme (LdE1); format: functional; settings: 30 µM
T1 sequence (whole entry): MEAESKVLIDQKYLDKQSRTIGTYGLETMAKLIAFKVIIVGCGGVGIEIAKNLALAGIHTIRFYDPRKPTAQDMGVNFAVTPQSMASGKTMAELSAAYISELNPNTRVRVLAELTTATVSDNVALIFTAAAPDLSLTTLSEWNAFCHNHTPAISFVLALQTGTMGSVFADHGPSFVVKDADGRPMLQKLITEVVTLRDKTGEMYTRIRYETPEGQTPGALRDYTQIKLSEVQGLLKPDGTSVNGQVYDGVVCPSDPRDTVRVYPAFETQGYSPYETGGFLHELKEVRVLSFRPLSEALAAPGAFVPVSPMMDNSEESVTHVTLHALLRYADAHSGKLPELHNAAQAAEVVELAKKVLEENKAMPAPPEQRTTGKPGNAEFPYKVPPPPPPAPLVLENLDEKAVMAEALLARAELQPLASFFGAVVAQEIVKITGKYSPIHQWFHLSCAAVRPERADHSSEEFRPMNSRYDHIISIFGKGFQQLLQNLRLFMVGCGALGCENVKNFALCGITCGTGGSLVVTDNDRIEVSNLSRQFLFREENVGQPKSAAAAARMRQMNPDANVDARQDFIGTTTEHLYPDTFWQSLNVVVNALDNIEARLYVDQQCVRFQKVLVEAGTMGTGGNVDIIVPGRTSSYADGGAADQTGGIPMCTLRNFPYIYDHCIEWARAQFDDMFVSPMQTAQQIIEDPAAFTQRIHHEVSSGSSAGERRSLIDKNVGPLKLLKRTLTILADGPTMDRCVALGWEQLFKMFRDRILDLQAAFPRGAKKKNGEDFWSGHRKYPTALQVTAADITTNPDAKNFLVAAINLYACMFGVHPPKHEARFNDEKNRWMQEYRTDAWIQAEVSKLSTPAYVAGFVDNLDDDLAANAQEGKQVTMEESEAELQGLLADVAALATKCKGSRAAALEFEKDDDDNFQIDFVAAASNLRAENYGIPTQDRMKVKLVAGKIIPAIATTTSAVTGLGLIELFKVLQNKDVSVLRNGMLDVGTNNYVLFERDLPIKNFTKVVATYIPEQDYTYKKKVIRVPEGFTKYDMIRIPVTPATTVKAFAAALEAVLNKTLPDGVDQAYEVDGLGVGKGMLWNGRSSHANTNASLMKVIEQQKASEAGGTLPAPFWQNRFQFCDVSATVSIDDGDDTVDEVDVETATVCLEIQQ

[3] = molecular target: T2, Aspartate--tRNA(Asp/Asn) ligase (Mycobacterium tuberculosis (strain ATCC 25618 / H37Rv)) (UniProt P9WFW3); test: Assay for Asp RNA synthetase-1 from Mycobacterium tuberculosis; format: functional; settings: 30 µM; further: in the data most compounds retested in dose-response had high values
T2 sequence (whole entry): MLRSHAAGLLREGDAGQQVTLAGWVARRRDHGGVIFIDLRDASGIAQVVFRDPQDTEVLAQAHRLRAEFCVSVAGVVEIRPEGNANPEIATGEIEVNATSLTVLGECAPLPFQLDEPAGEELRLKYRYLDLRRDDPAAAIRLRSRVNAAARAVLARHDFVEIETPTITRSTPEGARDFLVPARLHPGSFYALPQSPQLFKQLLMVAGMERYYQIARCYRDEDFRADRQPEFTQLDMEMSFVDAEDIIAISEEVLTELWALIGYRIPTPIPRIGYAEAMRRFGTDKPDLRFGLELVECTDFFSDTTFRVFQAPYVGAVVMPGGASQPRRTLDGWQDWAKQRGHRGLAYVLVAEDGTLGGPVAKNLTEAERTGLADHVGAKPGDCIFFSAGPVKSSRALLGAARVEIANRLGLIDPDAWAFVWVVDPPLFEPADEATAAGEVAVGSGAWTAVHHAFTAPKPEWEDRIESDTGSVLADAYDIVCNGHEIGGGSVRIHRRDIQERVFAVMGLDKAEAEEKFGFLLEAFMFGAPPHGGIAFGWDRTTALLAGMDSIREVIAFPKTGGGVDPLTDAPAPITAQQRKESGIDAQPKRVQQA

[4] = molecular target: AMP-activated protein kinase, AMPK (Homo sapiens) (UniProt P54646+O43741+P54619+Q9UGJ0+Q9Y478+Q13131+Q9UGI9); test: AMP-dependent Kinase enzyme assay. An in vitro enzyme assay that detects ADP turnover that is directly proportional to AMPK activity. This uses naive AMPK that is activated during the assay with MK-8722; format: functional; settings: 30 µM
[5] = molecular target: Sialic acid-binding Ig-like lectin 9 (Homo sapiens) (UniProt Q9Y336); test: Hs-Siglec9 ALPHAscreen SOP 20170721; settings: 10 µM
Sialic acid-binding Ig-like lectin 9 (Homo sapiens), sequence (Q9Y336 whole entry): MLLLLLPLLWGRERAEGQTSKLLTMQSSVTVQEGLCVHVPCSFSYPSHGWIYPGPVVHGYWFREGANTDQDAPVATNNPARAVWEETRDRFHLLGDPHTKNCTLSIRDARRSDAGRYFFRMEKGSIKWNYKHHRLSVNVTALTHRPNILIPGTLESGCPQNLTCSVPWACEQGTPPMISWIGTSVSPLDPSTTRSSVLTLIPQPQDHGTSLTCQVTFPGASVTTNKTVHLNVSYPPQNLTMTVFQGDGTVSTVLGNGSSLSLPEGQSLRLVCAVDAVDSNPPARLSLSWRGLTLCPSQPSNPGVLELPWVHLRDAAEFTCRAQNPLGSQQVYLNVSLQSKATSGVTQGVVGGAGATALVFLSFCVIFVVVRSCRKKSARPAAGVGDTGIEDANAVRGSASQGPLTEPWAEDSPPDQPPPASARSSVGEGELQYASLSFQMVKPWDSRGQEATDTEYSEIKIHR

Trypanosoma cruzi = test: Trypanosoma cruzi phosphomannomutase and mannose-1-phosphate guanylyltransferase assay; format: functional; settings: 10 µM
[6] = molecular target: T3, Arginase-2, mitochondrial (Homo sapiens) (UniProt P78540); test: in vitro enzyme assay to detect the production of urea directly proportional to the activity of Arginase II; format: functional; settings: 33.3 µM; further: in the data most compounds retested in dose-response had high values
T3 sequence (whole entry): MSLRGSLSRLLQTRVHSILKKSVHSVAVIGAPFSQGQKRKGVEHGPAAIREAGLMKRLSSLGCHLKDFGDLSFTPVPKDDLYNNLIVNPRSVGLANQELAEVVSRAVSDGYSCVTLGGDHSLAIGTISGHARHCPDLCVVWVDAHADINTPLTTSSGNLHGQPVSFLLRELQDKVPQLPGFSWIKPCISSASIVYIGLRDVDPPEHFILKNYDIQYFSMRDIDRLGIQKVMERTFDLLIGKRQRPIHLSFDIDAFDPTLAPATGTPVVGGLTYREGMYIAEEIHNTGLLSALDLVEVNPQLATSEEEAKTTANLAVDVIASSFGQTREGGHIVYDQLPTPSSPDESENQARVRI

[7] = molecular target: T4, Proteasome subunit beta (Trypanosoma cruzi) (UniProt O96673); test: Trypanosoma cruzi proteasome chymotrypsin-like activity (TcProtChymo) assay.; further: in the data most compounds retested in dose-response had high values; format: functional; settings: 9.37 µM
T4 sequence (whole entry): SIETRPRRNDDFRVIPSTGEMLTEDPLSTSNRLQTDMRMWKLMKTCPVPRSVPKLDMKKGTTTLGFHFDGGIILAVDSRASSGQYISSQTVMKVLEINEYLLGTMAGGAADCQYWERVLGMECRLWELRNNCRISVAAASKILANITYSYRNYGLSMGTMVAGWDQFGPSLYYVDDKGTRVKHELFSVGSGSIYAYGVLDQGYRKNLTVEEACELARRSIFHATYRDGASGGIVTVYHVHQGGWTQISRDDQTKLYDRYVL

Homo sapiens = species on record: Homo sapiens; test: To identify inhibition of the IFN signalling (Jak-Stat) pathway via expression of an eGFP reporter gene under the control of an IFN-stimulated response element (ISRE) containing MxA promoter.; format: functional; settings: 30 µM
[8] = molecular target: Shiga toxin 2 (Escherichia coli O157:H7) (UniProt P09385+P09386); test: E. coli 0.157:H7 Shiga Toxin SOP - stx2 screening assay; format: functional; settings: 30 µM
[9] = molecular target: T5, Tyrosyl-tRNA synthetase, putative (Trypanosoma cruzi (strain CL Brener)) (UniProt Q4DSP6); test: Trypanosoma cruzi tyrosyl tRNA synthetase (TcYRS) _High Tyrosine SOP; format: functional; settings: 30 µM; further: in the data most compounds retested in dose-response had high values
T5 sequence (whole entry): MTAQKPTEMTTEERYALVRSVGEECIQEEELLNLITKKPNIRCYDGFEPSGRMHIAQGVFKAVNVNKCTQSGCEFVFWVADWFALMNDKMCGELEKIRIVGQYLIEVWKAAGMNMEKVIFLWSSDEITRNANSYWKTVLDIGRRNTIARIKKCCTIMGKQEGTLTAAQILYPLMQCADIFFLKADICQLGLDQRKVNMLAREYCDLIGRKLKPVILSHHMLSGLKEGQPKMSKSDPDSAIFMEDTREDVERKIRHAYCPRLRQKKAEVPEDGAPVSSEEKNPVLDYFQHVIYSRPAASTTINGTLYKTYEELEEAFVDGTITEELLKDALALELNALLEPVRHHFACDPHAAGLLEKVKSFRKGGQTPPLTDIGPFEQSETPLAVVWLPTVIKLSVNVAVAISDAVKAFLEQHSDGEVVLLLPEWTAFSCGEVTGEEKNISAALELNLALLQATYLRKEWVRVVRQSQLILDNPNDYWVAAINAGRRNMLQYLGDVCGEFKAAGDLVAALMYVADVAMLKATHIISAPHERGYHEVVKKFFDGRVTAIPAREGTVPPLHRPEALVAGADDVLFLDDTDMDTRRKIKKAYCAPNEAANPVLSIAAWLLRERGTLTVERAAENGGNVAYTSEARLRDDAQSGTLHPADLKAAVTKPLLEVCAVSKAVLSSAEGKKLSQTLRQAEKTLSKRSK

[10] = molecular target: T5, Tyrosyl-tRNA synthetase, putative (Trypanosoma cruzi (strain CL Brener)); test: Trypanosoma cruzi tyrosyl tRNA synthetase (TcYRS) SOP; format: functional; settings: 30 µM
[11] = molecular target: Chromo domain-containing protein 1 (Saccharomyces cerevisiae (strain ATCC 204508 / S288c) (Baker's yeast)) (UniProt P32657); test: ScCHD-1 Enzyme Inhibition Assay; format: functional; settings: 30 µM; further: in the data most compounds retested in dose-response had high values
Chromo domain-containing protein 1 (Saccharomyces cerevisiae (strain ATCC 204508 / S288c) (Baker's yeast)), sequence (P32657 whole entry, the tested form may be a part): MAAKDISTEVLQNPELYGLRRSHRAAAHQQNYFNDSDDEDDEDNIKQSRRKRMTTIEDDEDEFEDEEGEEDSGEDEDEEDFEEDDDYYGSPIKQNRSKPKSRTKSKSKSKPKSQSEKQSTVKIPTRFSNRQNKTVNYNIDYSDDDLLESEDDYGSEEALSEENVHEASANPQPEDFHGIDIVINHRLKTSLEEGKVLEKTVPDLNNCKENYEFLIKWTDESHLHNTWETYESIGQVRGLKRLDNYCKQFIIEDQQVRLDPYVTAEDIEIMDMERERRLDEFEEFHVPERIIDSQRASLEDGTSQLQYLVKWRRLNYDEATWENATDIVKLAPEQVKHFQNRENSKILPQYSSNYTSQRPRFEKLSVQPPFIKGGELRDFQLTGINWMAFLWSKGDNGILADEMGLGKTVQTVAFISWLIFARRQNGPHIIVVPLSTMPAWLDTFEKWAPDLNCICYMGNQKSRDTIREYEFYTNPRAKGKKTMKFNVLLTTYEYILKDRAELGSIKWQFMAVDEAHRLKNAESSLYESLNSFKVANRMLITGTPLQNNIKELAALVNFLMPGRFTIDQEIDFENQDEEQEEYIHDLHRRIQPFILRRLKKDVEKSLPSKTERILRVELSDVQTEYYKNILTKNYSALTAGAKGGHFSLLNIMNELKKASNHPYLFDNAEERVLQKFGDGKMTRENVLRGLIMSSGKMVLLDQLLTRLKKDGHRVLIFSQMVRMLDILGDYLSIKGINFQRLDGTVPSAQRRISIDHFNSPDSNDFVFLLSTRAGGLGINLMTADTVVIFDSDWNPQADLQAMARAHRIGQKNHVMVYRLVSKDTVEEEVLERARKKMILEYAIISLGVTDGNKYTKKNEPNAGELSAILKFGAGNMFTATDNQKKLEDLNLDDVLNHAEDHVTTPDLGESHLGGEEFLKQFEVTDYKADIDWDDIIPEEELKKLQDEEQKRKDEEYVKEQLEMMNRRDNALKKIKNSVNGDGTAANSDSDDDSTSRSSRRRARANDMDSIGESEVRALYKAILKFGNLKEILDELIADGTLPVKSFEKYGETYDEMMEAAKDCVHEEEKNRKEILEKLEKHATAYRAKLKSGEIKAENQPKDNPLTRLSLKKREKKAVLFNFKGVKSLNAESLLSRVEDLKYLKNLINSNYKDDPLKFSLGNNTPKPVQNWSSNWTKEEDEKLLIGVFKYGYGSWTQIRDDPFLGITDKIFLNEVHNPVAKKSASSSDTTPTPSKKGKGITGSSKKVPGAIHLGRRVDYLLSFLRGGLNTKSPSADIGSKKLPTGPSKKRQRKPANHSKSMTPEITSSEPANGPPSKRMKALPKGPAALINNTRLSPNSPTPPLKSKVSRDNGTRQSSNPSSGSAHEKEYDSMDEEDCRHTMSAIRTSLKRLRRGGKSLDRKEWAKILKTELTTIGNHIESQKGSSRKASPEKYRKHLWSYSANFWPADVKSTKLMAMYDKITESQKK

With c1ccc(OC[C@@H]2CCC[C@@]23CNCCO3)nc1 the Percent Effect [1] was -2.73%, the Percent Effect [2] was 5.41% and the Percent Effect [3] was 9.49%. For the same compound, the Percent Effect [4] was 130%, the Percent Effect [5] was -8.96% and the Percent Effect (Trypanosoma cruzi) was -4.79%. For the same compound, the Percent Effect [6] was -7.33%, the Percent Effect [7] was 17.9% and the Percent Effect (Homo sapiens) was 24.8%. The Percent Effect [8] was -5.1%, the Percent Effect [9] was 1.08% and the Percent Effect [10] was 2.56%. For the same compound, the Percent Effect [11] was -0.951%.
Work on c1ccc(CN2CCO[C@H]3[C@H](OCCN4CCCC4)CC[C@@H]32)nc1 yielded a Percent Effect [1] of -1.73%, a Percent Effect [2] of -2.67% and a Percent Effect [3] of 0.641%. The Percent Effect [4] was 2.45%, the Percent Effect [5] was 8.64% and the Percent Effect (Trypanosoma cruzi) was -2.7%. The Percent Effect [6] was -53.2%, the Percent Effect [7] was -0.855% and the Percent Effect (Homo sapiens) was -6.91%. It also gave a Percent Effect [8] of -16.4%, a Percent Effect [9] of 4.17% and a Percent Effect [10] of 5%. It also gave a Percent Effect [11] of 0.266%.
